Measurements from paper PMC5540273 (PLoS ONE, 2017).

What was measured:
Details in all cases: concentration: 1 μM,replicates: in singlicate; n = 1
CAMK1 = test system: CAMK1
CAMK2A = test system: CAMK2A
CAMK2B = test system: CAMK2B
CAMK2D = test system: CAMK2D
CAMK2G = test system: CAMK2G
CAMK4 = test system: CAMK4
CAMKK1 = test system: CAMKK1
CAMKK2 = test system: CAMKK2
CASK = test system: CASK
CDC2L1 = test system: T1, CDC2L1
T1 construct: gene CDK11B

CDC2L2 = test system: CDC2L2
CDC2L5 = test system: T2, CDC2L5
T2 construct: gene CDK13

CDK11 = test system: T3, CDK11
T3 construct: gene CDK19

CDK2 = test system: CDK2
CDK3 = test system: CDK3
CDK4-cyclinD1 = test system: CDK4-cyclinD1
CDK4-cyclinD3 = test system: CDK4-cyclinD3
CDK4 = test system: CDK4
CDK5 = test system: CDK5
CDK7 = test system: CDK7
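Note: KINOMEscan kinase panel screen.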

Row | SMILES | %Inh (CAMK1) | %Inh (CAMK2A) | %Inh (CAMK2B) | %Inh (CAMK2D) | %Inh (CAMK2G) | %Inh (CAMK4) | %Inh (CAMKK1) | %Inh (CAMKK2) | %Inh (CASK) | %Inh (CDC2L1) | %Inh (CDC2L2) | %Inh (CDC2L5) | %Inh (CDK11) | %Inh (CDK2) | %Inh (CDK3) | %Inh (CDK4-cyclinD1) | %Inh (CDK4-cyclinD3) | %Inh (CDK4) | %Inh (CDK5) | %Inh (CDK7)
1 | C[C@@H]1CNc2c(sc3ccc4nc(-c5ccncc5)ccc4c23)C(=O)N1 | 19% | 25% | 23% | 22% | 14% | 13% | 27% | 47% | 0% | 4% | 2% | 0% | 25% | 0% | 0% | 0% | 2% | 0% | 11% | 77%
2 | CCn1c(-c2nonc2N)nc2cncc(Br)c21 [SB-738004] | 14% | 27% | 29% | 27% | 14% | 0% | 25% | 17% | 29% | 0% | 13% | 18% | 14% | 1% | 3% | 43% | 0% | 36% | 0% | 48%
3 | NC(=O)c1ccc(-c2cc3ncnc(SCC(=O)O)c3s2)cc1 | 0% | 0% | 0% | 0% | 0% | 0% | 75% | 81% | 0% | 0% | 0% | 0% | 0% | 0% | 0% | 1% | 0% | 0% | 18% | 58%
4 | Cc1ccc(C(=O)Nc2ccc(Oc3ccc4nc(NC(=O)C5CC5)cn4c3)c(F)c2)c(=O)n1-c1ccccc1 | 0% | 0% | 0% | 0% | 3% | 10% | 11% | 10% | 12% | 0% | 7% | 0% | 88% | 1% | 36% | 21% | 0% | 0% | 0% | 76%
5 | OCCn1cc(-c2cnc3nnn(Cc4ccc5ncccc5c4)c3n2)cn1 | 0% | 0% | 0% | 0% | 0% | 0% | 0% | 0% | 0% | 11% | 0% | 0% | 0% | 0% | 5% | 0% | 0% | 0% | 0% | 15%
6 | COC(=O)c1cccc(NC(=O)NC2CCN(c3ccnc(Nc4cc(OC)c(OC)c(OC)c4)n3)C2)c1 (stereo not drawn) [GSK1379767] | 35% | 0% | 0% | 0% | 26% | 0% | 13% | 19% | 2% | 0% | 36% | 0% | 24% | 0% | 12% | 27% | 0% | 37% | 0% | 16%
7 | Cc1ccc(CC(=O)N2CCc3cc(-c4cn(C)c5ncnc(N)c45)ccc32)cc1 [GSK2634758] | 7% | 0% | 0% | 16% | 22% | 0% | 5% | 19% | 7% | 0% | 21% | 0% | 72% | 5% | 0% | 0% | 0% | 26% | 10% | 1%
8 | O=C(NOCC1CC1)c1cc(Br)c(F)c(F)c1Nc1ccc(I)cc1Cl | 0% | 0% | 0% | 0% | 0% | 0% | 0% | 0% | 0% | 0% | 0% | 0% | 0% | 0% | 14% | 0% | 17% | 14% | 0% | 0%
9 | CC(C)S(=O)(=O)N1CCN(Cc2ccc3c(c2)nc(NC(=O)c2ccsc2)n3C[C@H](O)c2ccccc2)CC1 [GW635815] | 25% | 0% | 0% | 11% | 39% | 0% | 44% | 61% | 22% | 0% | 4% | 0% | 6% | 0% | 25% | 0% | 0% | 42% | 0% | 8%
